Records with an inconclusive call do not appear. A call without a number means that no potency is given here. The source made the active and inactive calls. Calls follow the shape of the dose curve; as a rule, active = well fitted inhibition curve with a large enough effect; inconclusive = small, poorly fitted or top-dose-only effect; inactive = no such curve, though single readings can be large or run the other way.

The experiment in a line: Primary qHTS for inhibitors of nuclear receptor binding SET domain protein 2 (NSD2) in an RCH-ACV wild type WT cells (2C) (AID 1645877). Also: nearly all actives have a fitted effect of over 70% in size. Particulars: RCH-ACV (leukaemia line) NSD2 WT (2C) viability, CellTiter-Glo, 72 h; series mostly up to 44.9 µM.
For the compound `CCCCS(=O)(=O)Nc1ncnc(OCCOc2ncc(Br)cn2)c1-c1ccc(Br)cc1`, the Potency entry was “inactive”. As for `CCC(=O)O[C@]1(C(=O)CCl)[C@@H](C)C[C@H]2[C@@H]3C[C@H](F)C4=CC(=O)C=C[C@]4(C)[C@@]3(F)[C@@H](O)C[C@@]21C`, the Potency result is “inactive”. Still for that read-out and setting: the entry for `COc1cc(/C=C/C(=O)OC2CC(OC(C)=O)C(OC(C)=O)C3C2CCC2C(=O)OC(c4ccoc4)CC23C)ccc1O[C@@H]1O[C@H](CO)[C@@H](O)[C@H](O)[C@H]1O` (stereo not given in full) is “inactive”.

`OC[C@H]1O[C@@H](Oc2cc(O)cc(-c3cc4ccc(O)cc4o3)c2)[C@H](O)[C@@H](O)[C@@H]1O`: the Potency result was “inactive”. On the same count and under the same terms, under `C=C1CCC2C(C)(C)C(O)CCC2(C)C1CCC(C)CCOC(=O)CCC(=O)O` (stereo not given) stands “inactive”; under `O=C(/C=C/c1ccc(O)cc1)OC[C@H]1O[C@@H](OC(=O)/C=C/c2ccccc2)[C@H](O)[C@@H](O)[C@@H]1O`, “inactive”.

Regarding `C[C@@H]1O[C@@H](O[C@H]2[C@H](O[C@H]3[C@H](O[C@H]4CC[C@@]5(C)C(CC[C@]6(C)C5CC=C5[C@@H]7CC(C)(C(=O)O)C[C@@H](O)[C@]7(C)CC[C@]56C)[C@@]4(C)CO)O[C@H](C(=O)O)[C@@H](O)[C@@H]3O)O[C@H](CO)[C@H](O)[C@@H]2O)[C@H](O)[C@H](O)[C@H]1O` (stereo not given in full), the activity change, negative = cell killing was -5.72% [at 9.23 µM] (inactive). Take `COC1C2=C(COC2=O)C2(C)CCCC(C)(CO)C2C1OC(=O)c1ccccc1` (stereo not given): the Potency entry was “inactive”.

As for `CCC[C@@H]1C[C@@H](C(=O)N[C@H](C(C)Cl)[C@H]2O[C@H](SC)[C@H](O)[C@@H](O)[C@H]2O)N(C)C1` (stereo not given in full), the Potency result is “inactive”. Still for that read-out and setting: under `COc1ccc(C(=O)O[C@H]2CC(C)=CC[C@@]3(C)[C@@H](OC(C)=O)C[C@@](O)(C(C)C)[C@H]23)cc1` stands “inactive”; under `COc1cc([C@H]2OC[C@@H]3[C@@H](c4ccc(O[C@@H]5O[C@H](CO)[C@@H](O)[C@H](O)[C@H]5O)c(OC)c4)OC[C@]23O)ccc1O`, “inactive”. In the case of `C=CC(C)(O)CC/C=C(/C)C(=O)OC1C(OC2OCC(OC3OC(CO)C(O)C(O)C3O)C(OC3OCC(O)C(OC4OC(C)C(O)C(O)C4O)C3O)C2O)COC(OC(=O)C23CCC(C)(C)CC2C2=CCC4C5(C)CCC(OC6OC(CO)C(OC7OC(CO)C(O)C(OC8OCC(O)C(O)C8O)C7O)C(O)C6O)C(C)(C)C5CCC4(C)C2(C)CC3O)C1O` (stereo not given), the activity change, negative = cell killing is -25% [at 4.96 µM] (inactive). For the compound `CCC(C)/C=C(C)/C=C/C1=CC2=C(Cl)C(=O)C(C)(OC(C)=O)C(=O)C2=CN1CCCC(=O)O` (stereo not given), the Potency result is “inactive”.

With `CC(CO[C@@H]1O[C@H](COC(=O)/C=C/c2ccc(O)c(O)c2)[C@@H](O)[C@H](O)[C@H]1O)C1(O)COC(=O)C1` (stereo not given in full), the Potency result was “inactive”.

For the compound `CC(/C=C/C1(O)C2(C)COC1(C)CC(=O)C2)O[C@@H]1O[C@H](CO)[C@@H](O)[C@H](O)[C@H]1O` (stereo not given in full), the Potency result is “inactive”.

With `C[C@@H](OC(=O)/C=C/c1ccc(O)cc1)C1=C[C@]2(C=C[C@@H]3C(C(=O)O)=CO[C@@H](O[C@@H]4O[C@H](CO[C@@H]5O[C@H](CO)[C@@H](O)[C@H](O)[C@H]5O)[C@@H](O)[C@H](O)[C@H]4O)[C@@H]32)OC1=O`, the Potency entry is “inactive”. The same measure, in the same setting: the entry for `O=C(O[C@@H]1O[C@H](CO)[C@@H](O)[C@H](O)[C@H]1O)c1c(O)cc(O)cc1/C=C/c1ccccc1` is “inactive”. Same read-out and setting: the entry for `C=C1CCC2(OC1)OC1CC3C4CC=C5CC(O)CC(O[C@@H]6OC[C@@H](O)[C@H](O)[C@H]6O)C5(C)C4CCC3(C)C1(O)C2C` (stereo not given in full) is “inactive”; for `CCOc1nc2cccc(C(=O)O)c2n1Cc1ccc(-c2ccccc2-c2noc(=O)[nH]2)cc1` it is “inactive”. On the same count and under the same terms, the entry for `C=C1CCC2C(OC(=O)C2(O)COC(C)=O)C2C(=C)C(O)CC12` (stereo not given) is “inactive”; for `C=C1C2=CC(O)C(C)C1(C)CC/C(C)=C/CCC1(C)OC1C2=O` (stereo not given) it is “inactive”; for `CC(=O)O[C@@H]1[C@H]2[C@@H](OC(=O)c3ccccc3)[C@@H](C)C[C@]2(O)[C@H](OC(C)=O)[C@@]2(C)[C@@H]3CC(C)(C)C(=O)[C@]3(OC(C)=O)C[C@@]12C` it is “inactive”. Take `C=C1CCC2C(C)(CO[C@@H]3O[C@H](CO)[C@@H](O)[C@H](O)[C@H]3O)C(O)CCC2(C)C1C(=O)CC1=CCOC1=O` (stereo not given in full): the Potency entry is “inactive”. Turning to `OC[C@H]1O[C@@H](OC(CCCCc2ccc(O)cc2)CCc2ccc(O)cc2)[C@H](O[C@@H]2OC[C@](O)(CO)[C@H]2O)[C@@H](O)[C@@H]1O` (stereo not given in full), the Potency entry was “inactive”. Still for that read-out and setting: the entry for `Nc1c(Br)cc(Br)cc1CNC1CCC(O)CC1` (stereo not given) is “inactive”.
